Measured values as given in PubChem BioAssay (NCATS).
Results filed as inconclusive are left out. The source made the active and inactive calls. Calls follow the shape of the dose curve; as a rule, active = well fitted cell-killing curve with a large enough effect; inconclusive = small, poorly fitted or top-dose-only effect, or effect the other way; inactive = no such curve, though single readings can be large or run the other way.
Potency is read from the fitted curve at half-maximal effect.

Experiment: Quantitative High-Throughput drug screen in 47 multiple myeloma cell lines against the NCATS MIPE library collection: VP6_DJ cell viability assay (AID 1919867); also: nearly all actives have a fitted effect of over 40% in size
Details: ATP luminescence, 48 h; series mostly up to 45.8 µM; viability (% of DMSO): at the top concentration
Description: PI: Beverly A. Mock Ph.D.
Laboratory of Cancer Biology and Genetics,
Center for Cancer Research, National Cancer Institute,
National Institute of Health, Bethesda, Maryland
Drug resistance and disease progression are common in multiple myeloma (MM) patients, underscoring the need for new therapeutic combinations. […] We hypothesized that effective combinations would reduce MYC expression and enhance p16 activity. […] These preclinical data identify potentially useful drug combinations for evaluation in drug-resistant MM and reveal potential mechanisms of combined drug sensitivity.
Described herein is the primary MIPE qHTS used to cherrypick compounds. Validated compounds were then further tested for potential synergistic activiy.
[1] Peat TJ, Gaikwad SM, Dubois W, Gyabaah-Kessie N, Zhang S, Gorjifard S, Phyo Z, Andres M, Hughitt VK, Simpson RM, Miller MA, Girvin AT, Taylor A, Williams D, D'Antonio N, Zhang Y, Rajagopalan A, Flietner E, Wilson K, Zhang X, Shinn P, Klumpp-Thomas C, McKnight C, Itkin Z, Chen L, Kazandijian D, Zhang J, Michalowski AM, Simmons JK, Keats J, Thomas CJ, Mock BA. Drug combinations identified by high-throughput screening promote cell cycle transition and upregulate Smad pathways in myeloma. Cancer Lett. 2023 Aug 1;568:216284. doi: 10.1016/j.canlet.2023.216284. Epub 2023 Jun 24. PMID: 37356470; PMCID: PMC10408729.
SEQUENCE No. (e.g., 1, 2, 3, etc.); […] (e.g., Cells, Incubation, Reagent, etc.); VALUE and DESCRIPTION.
1; Cells; 5 uL; white, solid bottom 1536-well Greiner assay plate.
2; Compounds; 23 nL; Kalypsis pin tool (Wako USA) equipped with a 1536-well pin head to transfer to the assay plates.
3; Incubation; 48 hours; 37C incubation.
4; Reagent;5uL; CellTiter Glo (Promega).
5; Detector; 425V; Luminescence; Viewlux PerkinElmer.
NOTES (numbers refer to Sequence numbers above)
1. The cell-based screening methods employed in this study were like those previously published. Briefly, the corresponding myeloma cell lines were screened in 1,536-well plates with 500 cells, 5-uL per well for inhibition of cell viability (assessed by measuring ATP levels with CellTiterGlo).
2. NCATS MIPE 4.0 library of approved and investigational drugs were added using the Kalypsis pin tool. Wells treated with DMSO only for 100% viability and media only for 0% viability were used as controls.
3. The assay plates were covered and incubated for 48 hours in a 37C, 5% CO2 incubator with controlled humidity.
4. After 48 hours, CellTilter-GloTM luminescent substrate mix (Promega) reagent was added to the assay plate and plates we incubated for 5 min at room temperature.
5. Signal was measured as median relative luminescence units on a ViewLux (PerkinElmer) multiplate reader.
[1] Heske CM, Davis MI, Baumgart JT, Wilson K, Gormally MV, Chen L, Zhang X, Ceribelli M, Duveau DY, Guha R, Ferrer M, Arnaldez FI, Ji J, Tran HL, Zhang Y, Mendoza A, Helman LJ, Thomas CJ. Matrix Screen Identifies Synergistic Combination of PARP Inhibitors and Nicotinamide Phosphoribosyltransferase (NAMPT) Inhibitors in Ewing Sarcoma. Clin Cancer Res. 2017 Dec 1;23(23):7301-7311. doi: 10.1158/1078-0432.CCR-17-1121. Epub 2017 Sep 12. PMID: 28899971; PMCID: PMC6636827.
For `CC(C)(Sc1cc(C(C)(C)C)c(O)c(C(C)(C)C)c1)Sc1cc(C(C)(C)C)c(O)c(C(C)(C)C)c1`, the Potency was 18.7 µM (active).
In the case of `CCn1cc(C(=O)O)c(=O)c2cc(F)c(N3CCNCC3)cc21`, the “viability (% of DMSO)” value is reported as 145% (inactive).
For `CC(=O)Oc1ccccc1C(=O)Nc1ncc([N+](=O)[O-])s1`, the Potency was 17.1 µM (active).
For `NC(=O)c1cccnc1`, the “viability (% of DMSO)” value was 123% (inactive).
In the case of `CC1=CC(=O)c2ccccc2C1=O`, the Potency is reported as 16.6 µM (active).
In the case of `Cc1oc(=O)oc1CN1CCN(c2cc3c(cc2F)c(=O)c(C(=O)O)c2n3C(C)S2)CC1` (stereo not given), the “viability (% of DMSO)” value is reported as 125% (inactive).
With `CN(CCOc1ccc(CC2SC(=O)NC2=O)cc1)c1ccccn1` (stereo not given) the “viability (% of DMSO)” value was 131% (inactive).
For `CN(C)c1ccc(C(=C2C=CC(=[N+](C)C)C=C2)c2ccc(N(C)C)cc2)cc1`, the Potency was 0.0296 µM (active).
With `O=C(O)c1ccc(-n2nc(-c3ccccc3O)nc2-c2ccccc2O)cc1` the Potency was 16.6 µM (active).
In the case of `CO[C@@]12[C@H](COC(N)=O)C3=C(C(=O)C(C)=C(N)C3=O)N1C[C@@H]1N[C@@H]12`, the Potency is reported as 20.9 µM (active).
With `CN(C)CCc1c[nH]c2ccc(C[C@H]3COC(=O)N3)cc12` the “viability (% of DMSO)” value was 107% (inactive).
With `CC1=C(C(=O)O)N2C(=O)[C@@H](NC(=O)C(N)c3ccccc3)[C@H]2SC1` (stereo not given in full) the “viability (% of DMSO)” value was 140% (inactive).
With `O=P(O)(O)C(O)(Cc1cccnc1)P(=O)(O)O` the “viability (% of DMSO)” value was 117% (inactive).
With `O[C@@H](CNC[C@H](O)[C@H]1CCc2cc(F)ccc2O1)[C@@H]1CCc2cc(F)ccc2O1` the Potency was 14.8 µM (active).
In the case of `CN1CCCC(n2nc(Cc3ccc(Cl)cc3)c3ccccc3c2=O)CC1` (stereo not given), the Potency is reported as 1.48 µM (active).
For `CCCCS(=N)(=O)CCC(N)C(=O)O` (stereo not given), the Potency was 7.43 µM (active).
With `O=C(O)c1cccnc1` the Potency was 16.6 µM (active).
With `Oc1c(Cl)cc(Cl)c2cccnc12` the Potency was 5.9 µM (active).
In the case of `CCCCc1oc2ccc(NS(C)(=O)=O)cc2c1C(=O)c1ccc(OCCCN(CCCC)CCCC)cc1`, the Potency is reported as 7.43 µM (active).
With `NC1(c2ccc(-c3nc4ccn5c(=O)[nH]nc5c4cc3-c3ccccc3)cc2)CCC1` the Potency was 1.87 µM (active).
With `C[C@@H]1C[C@H]2[C@@H]3CCC4=CC(=O)C=C[C@]4(C)[C@@]3(Cl)[C@@H](O)C[C@]2(C)[C@@]1(OC(=O)c1ccco1)C(=O)CCl` the Potency was 2.96 µM (active).
For `Cc1onc(-c2ccccc2Cl)c1C(=O)N[C@@H]1C(=O)N2[C@@H]1SC(C)(C)[C@@H]2C(=O)O`, the “viability (% of DMSO)” value was 147% (inactive).
With `NNC(=O)c1ccncc1` the “viability (% of DMSO)” value was 144% (inactive).
In the case of `CCOC(=O)c1ccc(OC(=O)CCCCCN=C(N)N)cc1`, the “viability (% of DMSO)” value is reported as 112% (inactive).
In the case of `Nc1ccc(S(=O)(=O)Nc2ccccn2)cc1`, the “viability (% of DMSO)” value is reported as 138% (inactive).
In the case of `COc1ncnc(NS(=O)(=O)c2ccc(N)cc2)c1OC`, the “viability (% of DMSO)” value is reported as 123% (inactive).
With `N=C(N)c1ccc(OCCCCCOc2ccc(C(=N)N)cc2)cc1` the Potency was 2.09 µM (active).
For `Nc1nc(=S)c2[nH]cnc2[nH]1`, the Potency was 1.66 µM (active).
With `Cc1cc(NS(=O)(=O)c2ccc(N)cc2)no1` the “viability (% of DMSO)” value was 101% (inactive).
For `CCC(C)(C)c1ccc(CC(C)CN2C[C@@H](C)O[C@@H](C)C2)cc1` (stereo not given in full), the Potency was 16.6 µM (active).
For `Nc1nc(N)nc(-c2cc(Cl)ccc2Cl)n1`, the Potency was 6.62 µM (active).
In the case of `Cc1cccc(Nc2ccncc2S(=O)(=O)NC(=O)NC(C)C)c1`, the Potency is reported as 7.43 µM (active).
For `COC(=O)Nc1nc2ccc(S(=O)c3ccccc3)cc2[nH]1` (stereo not given), the Potency was 13.2 µM (active).
With `Cc1ncc([N+](=O)[O-])n1CCO` the “viability (% of DMSO)” value was 162% (inactive).
For `Cc1nnc(C(=O)NC(C)(C)c2nc(C(=O)NCc3ccc(F)cc3)c(O)c(=O)n2C)o1`, the “viability (% of DMSO)” value was 146% (inactive).
With `NC(=O)N1c2ccccc2CC(=O)c2ccccc21` the “viability (% of DMSO)” value was 109% (inactive).
In the case of `Cc1ccnc2c1NC(=O)c1cccnc1N2C1CC1`, the Potency is reported as 26.4 µM (active).
In the case of `CCn1cc(C(=O)O)c(=O)c2cc(F)c(N3CCN(C)CC3)cc21`, the “viability (% of DMSO)” value is reported as 126% (inactive).
For `COc1cnc(NS(=O)(=O)c2ccc(N)cc2)nc1`, the Potency was 20.9 µM (active).
In the case of `CCOCC(O)COc1ccc(NC(=O)CC[S+](C)C)cc1` (stereo not given), the “viability (% of DMSO)” value is reported as 139% (inactive).
